Results taken from PubChem BioAssay AID1863 (Southern Research Specialized Biocontainment Screening …, 2009).
“And” between values parts separate entries of the source, which are not always exact repeats. Identical values can stand only once. Hit rate of the full screen: of about 300,000 compounds, about 480 (0.16%) were called active. These entries were drawn from the full list. Measured potencies and affinities stand elsewhere. Unmarked numbers belong to inactive results.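 The calls were made as follows: active = inhibition over 29.93%, a cutoff 3 SD above the screen mean, later confirmed by dose response; inconclusive = inhibition over 29.93% but no dose response follow-up; inactive = inhibition at most 29.93% or unconfirmed.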

Assay: PhoP-dependent GFP reporter repression – Salmonella Typhimurium, primary screen (AID 1863);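 also: 0% = low Mg2+ inducing control and 100% = high Mg2+ repressing control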
Settings: S. Typhimurium PhoP-regulated promoter GFP reporter, 4 h; at 50 µM; hits give high values

Structure (SMILES)	inhibition
Cn1c(CCCOc2ccc(Cl)cc2Cl)nnc1SCC(=O)Nc1ccc(F)c(Cl)c1	-2.33%
CCC(=O)c1ccc(OCC(=O)OCC(=O)c2cc(C)n(CC3CCCO3)c2C)cc1 (stereo unspecified)	-5.94%
CCOC(=O)N1CCN(S(=O)(=O)c2ccc(C(=O)N(CCN(C)C)c3nc4ccc(Cl)cc4s3)cc2)CC1	14%
CCOc1c(Cl)cc(CNCc2ccncc2)cc1OC	2.05%
O=C(Nc1ncccc1O)C1CCN(S(=O)(=O)c2ccc3ccccc3c2)CC1	-9.16%
CCCCCCn1c2c(c(=N)c3c1CCC3)CCC2	12.9%
CCn1c2c(c(=N)c3c1CCC3)CCC2	-5.05%
CCn1c2c(c(=N)c3c1CCC3)CCCC2	-3.7%
CCCn1c2c(c(=N)c3c1CCC3)CCCC2	-0.71%
CCOC(=O)Cn1c2c(c(=N)c3ccccc31)CCC2	3.57%
CCCCCCCn1c2c(c(=N)c3c1CCC3)CCCC2	5.7%
CCCCn1c2c(c(=N)c3c1CCC3)CCC2	-14.8%
CCCCCn1c2c(c(=N)c3ccccc31)CCC2	12.1%
CCOn1c(SCC)nc2ccccc2c1=O	5.58%
CC(C)c1ccc(NC(=O)CCCN2C(=S)NC(C)(C)CC2C)cc1 (stereo unspecified)	3.65%
COC(=O)c1ccc(NC(=O)CN2CCN(c3ccccc3C)CC2)cc1	-8.21%
O=C(Nc1ccccc1)c1cc(S(=O)(=O)NCc2ccncc2)ccc1Cl	-1.47%
CCc1c(C(=O)NNC(=S)NCC2CCCO2)csc1C (stereo unspecified)	8.11%
COc1ccc(OC)c(-c2csc(NC(=O)c3ccccc3F)n2)c1	-4.14%
Cc1cc(C)c2cc(C=O)c(Cl)nc2c1	3.78%
CCOC(=O)CN1CC23C=CC(O2)C(C(=O)NCc2ccc(C)cc2)C3C1=O (stereo unspecified)	10.7%
CC(C)CCNC(=O)C12CN(Cc3ccccc3)CC1C(c1ccc([N+](=O)[O-])cc1)=NO2 (stereo unspecified)	16.1%
COc1ccc(/C=C2\SC(=S)N(C(C)C(=O)NC3C=CS(=O)(=O)C3)C2=O)cc1 (stereo unspecified)	-13.9%

Structure (SMILES)	inhibition
CC(C(=O)N(C)C1CCS(=O)(=O)C1)N1C(=O)/C(=C/c2ccc(F)cc2)SC1=S (stereo unspecified)	3.59%
CC(C(=O)NC1C=CS(=O)(=O)C1)N1C(=O)/C(=C\c2ccccc2)SC1=S (stereo unspecified)	-3.24%
CC(C(=O)NC1C=CS(=O)(=O)C1)N1C(=O)/C(=C/c2cccc(Cl)c2)SC1=S (stereo unspecified)	27.8%
Cc1nn(C)c(C(=O)N/N=C/c2cccc(Oc3ccccc3)c2)c1Br	8.95%
COc1ccc(CC(=O)N2CC3(C)CC2CC(C)(C)C3)cc1 (stereo unspecified)	1.16%
COc1ccc(F)c(CN2CCCC(CNS(=O)(=O)c3cccc4cccnc34)C2)c1 (stereo unspecified)	-5.85%
CCCCCCn1ccc(=N)cc1	-2.46%
CCCCCCCCCCCCCCCCn1cc[n+](C)c1	22.9%
CCCC(=O)c1ccc(N2CCN(C(=O)OCC)CC2)c(F)c1	1.25%
O=C(N/N=C\c1ccc(O)c([N+](=O)[O-])c1)C1COc2ccccc2O1 (stereo unspecified)	-12.2%
Cc1cc([N+](=O)[O-])cc(/C=N\NC(=O)C2COc3ccccc3O2)c1O (stereo unspecified)	-5.46%
O=C(N/N=C\c1ccc(-c2ccccc2[N+](=O)[O-])o1)C1COc2ccccc2O1 (stereo unspecified)	6.06%
COc1cc(/C=N\NC(=O)C2COc3ccccc3O2)cc(OC)c1O (stereo unspecified)	-4.27%
CC(C)[C@H](NC(=O)OCc1ccccc1)C(=O)OCC(=O)NC1(C#N)CCCC1	10.7%
CC1CCC/C(=N\NC(=O)Nc2ccccc2)C1 (stereo unspecified)	2.46%
COc1ccc2cc(C(=O)C3CCCN(C(=O)c4cnn(C(C)C)c4)C3)ccc2c1 (stereo unspecified)	2.9%
CN(CC(=O)Nc1ccc(F)cc1)C(=O)c1cccc(S(=O)(=O)N2CCN(c3ccccc3)CC2)c1	-1.79%
CC(C)(C)CN1CCN(CCCc2ccccc2)C(CCO)C1 (stereo unspecified)	-4.44%
CCc1cc(CNC(=O)CC2C(=O)NCCN2Cc2c(F)cccc2Cl)on1 (stereo unspecified)	-1.45%
Oc1ccc(/C=N/NC(=S)Nc2cccnc2)c(O)c1O	8.35%
Oc1ccc(/C=N/NC(=S)Nc2cccnc2)c(O)c1	29.1%
CCn1c(CNC(=O)C2CCCCC2)cc2cc(C)ccc21	-0.55%
COc1ccc(C(=O)C2CCCN(C(=O)C3CCOCC3)C2)c(C)c1 (stereo unspecified)	4.46%

Structure (SMILES)	inhibition
C[n+]1cn(Cc2cc(Cl)ccc2OC(F)F)c2ccccc21	-3.69%
CCCCCc1ccc(OCCCC[n+]2ccccc2)c(CCCCC)c1	3.64%
CCCCCc1ccc(OCCCC[n+]2ccc(C)cc2)c(CCCCC)c1	15.8%
CCCCCc1ccc(OCCCC[n+]2cccc(C)c2)c(CCCCC)c1	3.26%
O=C1CC(C(=O)Nc2ccccc2)N=C(N2CCCCC2)N1 (stereo unspecified)	0.85%
OCC[C@H]1C[C@@H](O)[C@H](O)[C@]2(CCCCO2)O1	-4.87%
O=C(Cn1cc(SCc2cccc(Cl)c2)c2ccccc21)N1CCOCC1	-8.83%
CC(C)c1ccc(C2NC(=S)NC3=C2C(=O)CCC3)cc1 (stereo unspecified)	1.24%
CCOC(=O)/C=c1\s/c(=C\c2ccc(C(F)(F)F)cc2)c(=O)n1CC(=O)NCc1ccco1	-2.01%
O=S(=O)(c1ccc(F)c(F)c1F)N1CCN(C(=S)NC2CC3CCC2C3)CC1 (stereo unspecified)	-4.07%
CCn1cc(C(=O)O)c(=O)c2cnc(N3CCN(C(=S)Nc4ccccc4C(F)(F)F)CC3)nc21	3.15%
CCn1cc(C(=O)O)c(=O)c2cnc(N3CCN(C(=S)Nc4ccc(F)cc4)CC3)nc21	-3.34%
Cc1c(-n2cc(C(=O)O)c(=O)c3cc(F)c(N4CCCC(O)C4)c(F)c32)c(=O)n(-c2ccccc2)n1C (stereo unspecified)	2.04%
S=C(NC1CC2CCC1C2)N1CCN(c2cccc(Cl)c2)CC1 (stereo unspecified)	-2.31%
CCOC(=O)c1cn(-c2nc(-c3ccc(Cl)cc3)cs2)c2c(F)c(N3CC(C)OC(C)C3)c(F)cc2c1=O (stereo unspecified)	10.3%
COC(=O)CC1C(=O)NCCN1C(=S)Nc1ccc(F)cc1 (stereo unspecified)	0.13%
Cn1c(SCC2CCCCC2)nnc1-c1ccncc1	7.51%
CC(NC(=O)c1cc2cc(F)ccc2[nH]1)c1ccccc1 (stereo unspecified)	5.36%
COc1ccc(Cl)cc1NC(=O)C/C(C)=N/NC(=O)COc1ccc(C)cc1	4.2%
Cc1ccc(C(=O)OC(C)C(=O)NC2CCCCC2C)cc1S(=O)(=O)N1CCOCC1 (stereo unspecified)	-5.67%
CCCCC(=O)N1CCN(c2nc3ccc(OCC)cc3s2)CC1	10.3%
CN1CCc2c(sc(NC(=O)C3CCCN3S(=O)(=O)c3ccc(Cl)s3)c2C(N)=O)C1 (stereo unspecified)	-7.52%
CCOc1ccc(N(CC(=O)NCCc2ccccc2)C(=O)c2csnn2)cc1	2.07%

Structure (SMILES)	inhibition
Cc1ccc(-n2nc3ccc(N)cc3n2)cc1Cl	0.05%
O=C(O)COCC(=O)NCc1nc(-c2ccc(C(F)(F)F)cc2)no1	-3.89%
CC1c2ccsc2CCN1S(=O)(=O)c1ccccc1 (stereo unspecified)	5.29%
COc1cc2c(cc1OC)C(COc1ccc([N+](=O)[O-])cc1)NCC2 (stereo unspecified)	5.02%
CC1CCCN(C(=S)NCc2ccccc2)C1 (stereo unspecified)	4.83%
CC1CCN(c2c(NCC3CCC(C(=O)NCc4ccccc4)CC3)c(=O)c2=O)CC1 (stereo unspecified)	-6.12%
Cc1ccc(CCNS(=O)(=O)c2cc(Br)cnc2N)cc1	1.18%
CC1CCCCC1NC(=O)C1CCN(C(=O)c2sccc2-n2cccc2)CC1 (stereo unspecified)	6.9%
COC(=O)COC(=O)c1ccc(O)cc1	-6.41%
Cc1ccc(-c2nc(CS(=O)(=O)CC(=O)N3CCc4ccccc4C3)c(C)o2)cc1	8.69%
COc1ccc(-c2n(CC(=O)OC3CC(C)CCC3C(C)C)c3ccccc3[n+]2C)cc1 (stereo unspecified)	-3.97%
CC1CCC(C(C)C)C(OC(=O)Cn2c(-c3ccc(F)cc3)[n+](C)c3ccccc32)C1 (stereo unspecified)	4.57%
CC1CCC(C(C)C)C(OC(=O)Cn2c(-c3ccc(Br)cc3)[n+](C)c3ccccc32)C1 (stereo unspecified)	10% and 1.48%
CC1CCC(C(C)C)C(OC(=O)Cn2c(-c3ccccc3)[n+](C)c3ccccc32)C1 (stereo unspecified)	-8.38% and 13.1%
Cc1cccc(OCc2n(CC(=O)OC3CC(C)CCC3C(C)C)c3ccccc3[n+]2C)c1 (stereo unspecified)	15.1%
Cc1ccccc1OCc1n(CC(=O)OC2CC(C)CCC2C(C)C)c2ccccc2[n+]1C (stereo unspecified)	6.3%
COc1cccc(N2CCN(C(=O)CN(C)S(=O)(=O)c3ccc4c(c3)c(=O)n(C)c(=O)n4C)CC2)c1	3.8%
CCN(CC)c1ccc(NC(=O)CCNC(=O)c2ccco2)cc1	17.8%
COc1ccc(CNC(=O)COC(=O)CCOc2ccc(C)cc2)cc1OC	-1.68%
CN(Cc1cn(C)c2ccccc12)C(=S)Nc1cc(F)cc(F)c1	-1.37%
COc1ccc(CCN2CC(C(=O)NCCc3ccccc3)CC2=O)cc1OC (stereo unspecified)	6.87%
CCN1CCN(C(=O)c2cnn3c(C(F)F)cc(-c4ccc(C)cc4)nc23)CC1	7.14%
